# According to PubChem BioAssay (Tox21):
# Values without a mark were called inactive. Entries that show only a call come without a potency. Calls of active or inactive are those of the source. The call rests on the fitted dose curve; in most records, active means well fitted curve in the direction sought with a large enough effect in the repeat runs; inconclusive means weak or mixed curves; inactive means flat fitted curve, though single readings scatter.
# Assay: qHTS assay to test for compound auto fluorescence at 460 nm (blue) in HEK293 cells (AID 720678)
# Conditions: blue autofluorescence 405/460 nm; series mostly up to 91.3 µM
# Source text: National Center for Advancing Translational Sciences [NCATS]
# NIH Chemical Genomics Center [NCGC]
# U.S. Environmental Protection Agency [EPA]
# National Institutes of Environmental Health Sciences [NIEHS]
# National Toxicology Program [NTP]
# U.S. Food and Drug Administration [FDA]
# Compound auto fluorescence often interferes with screening of the compound library against various biological targets and signaling pathways. Some of these compounds may have fluorophoric properties. Such properties may interfere with the assay outputs resulting in false positives and/or negatives. To decrease such complications and ensure the compound activities are relevant in terms of biological response, the Tox21 10K compound library was screened for auto fluorescence.
# From the fluorophores used as reporter signals in our screening assays, the auto fluorescence equivalencies of compounds against three fluorophores have been evaluated: Triamterene, Fluorescein and Rose Bengal sodium for blue, green and red fluorescence, respectively. The fluorescence intensities were measured using Excitation/Emission wavelengths at 405/460nm, 485/535nm and 540/590nm for blue, green and red labels, respectively. This assay includes the blue fluorescence data.
# Tox21 Assay Protocol Summary:
# 2,000 HEK293 cells in 5 uL of culture medium containing 10% dialyzed FBS per well were dispensed into black wall/clear bottom 1536-well plates using a Multidrop Combi Dispenser (Thermo Scientific). The assay plates were incubated for 4-5 hr at 37C to allow cell attachment to the well bottom, followed by the transfer of 23 nL compound or DMSO vehicle by a pintool work station (Kalypsys, San Diego, CA). After the assay plates were incubated overnight at 37C and 5% CO2, fluorescence intensities in the assay plates were measured by an Envision (PerkinElmer, Shelton, CT) plate reader using three labels for measuring blue, green and red fluorescence at […] 460, 535 and 590nm respectively.
# Potency means the concentration at half of the fitted maximal effect; tags describe the fitted curve by direction and shape or compound fluorescence and quenching.
Compound,Potency,"fluorescence, % of triamterene"
CC1CC(OC(=O)C(O)c2ccccc2)CC(C)(C)N1C (stereo not given),inactive,–
O=C1Cc2ccccc2N1c1c(Cl)cccc1Cl,inactive,–
C[C@H]1c2cccc(O)c2C(O)=C2C(=O)[C@]3(O)C(O)=C(C(N)=O)C(=O)[C@@H](N(C)C)[C@@H]3[C@@H](O)[C@@H]21,inactive,–
CCOc1ccc(Cc2nccc3cc(OCC)c(OCC)cc23)cc1OCC,–,-0.0249% [at 18.6 µM]
CCOC(=O)c1ccc(I)cc1,inactive,–
COc1ccccc1NC(=O)c1cc2ccccc2cc1O,39.8 µM [fluorescent] (active),–
CC1=C(CC=O)C(C)(C)CCC1,inactive,–
O=C1CCCCCCCCCCOCCCCO1,inactive,–
COc1cc(N)c(Cl)cc1C(=O)NC1CCN(CCCOc2ccc(F)cc2)CC1OC (stereo not given),–,-0.493% [at 18.6 µM]
O=C1NC(=O)c2cc([N+](=O)[O-])ccc21,inactive,–
CCC1(CO)COCOC1,inactive,–
CC(=O)Oc1ccc([N+](=O)[O-])cc1CCl,inactive,–
CCCCCCNC(=O)n1cc(F)c(=O)[nH]c1=O,inactive,–
CCCCCCCC/C=C\CCCCCCCCCCCC(=O)O,inactive,–
Nc1ccc(N=Nc2ccccc2)c(N)c1,inactive,–
O=C(Cn1ccnc1[N+](=O)[O-])NCCO,inactive,–
OCCN1CCN(CCCN2c3ccccc3Sc3ccc(Cl)cc32)CC1,–,-0.38% [at 18.6 µM]
CCOC(=O)c1ccc(OCCN2C[C@H](O)[C@@H](O)[C@H](O)[C@H]2CO)cc1,inactive,–
CC[C@]1(O)C[C@H]2CN(CCc3c([nH]c4ccccc34)[C@@](C(=O)OC)(c3cc4c(cc3OC)N(C=O)[C@H]3[C@@](O)(C(=O)OC)[C@H](OC(C)=O)[C@]5(CC)C=CCN6CC[C@]43[C@@H]65)C2)C1,inactive,–
N#CCCN(CCO)CCO,inactive,–

Compound,Potency,"fluorescence, % of triamterene"
C=Cc1ccc(S(=O)(=O)O)cc1,inactive,–
CC(C)(O)c1ccc(CNC(=O)c2cccnc2Oc2ccc3nonc3c2)cc1,inactive,–
CCOC(=O)C1=C(C)NC(C)=C(C(=O)OC)C1c1cccc(Cl)c1Cl (stereo not given),inactive,–
Cc1ccc(CO)cc1,inactive,–
CCOC(C)=O,inactive,–
COc1cc(C(=O)NC2CCN(C)CC2)ccc1Nc1ncc2c(n1)N(C1CCCC1)CC(F)(F)C(=O)N2C,inactive,–
CC(C)=CCC/C(C)=C/CC/C(C)=C/CCC(=O)OC/C=C(\C)CCC=C(C)C,inactive,–
c1ccc2c(c1)CCc1ccccc1N2,inactive,–
C=C/C(C)=C/C/C=C(\C)CCC=C(C)C,inactive,–
COc1ncnc(NS(=O)(=O)c2ccc(N)cc2)c1OC,inactive,–
O=C(CCCN1CC=C(n2c(=O)[nH]c3ccccc32)CC1)c1ccc(F)cc1,inactive,–
CC(C)C=O,inactive,–
CN1CCCC(CC2c3ccccc3Sc3ccccc32)C1 (stereo not given),–,0.136% [at 18.6 µM]
Brc1cc(Br)c(Oc2cc(Br)c(Br)cc2Br)cc1Br,inactive,–
CC1=C(Br)C(=O)C(Br)=C/C1=C(/c1ccccc1S(=O)(=O)O)c1cc(Br)c(O)c(Br)c1C,inactive,–
CCCCCCCC/C=C\CCCCCCCCO,inactive,–
CCCCCC#CC(=O)OC,inactive,–
CN1CCCN=C1COC(=O)C(O)(c1ccccc1)C1CCCCC1 (stereo not given),inactive,–
CCc1ccccc1,inactive,–
CC(C)Nc1cccnc1N1CCN(C(=O)c2cc3cc(NS(C)(=O)=O)ccc3[nH]2)CC1,inactive,–
